Results: PubChem BioAssay (EPA / NIEHS)
Calls of active or inactive are those of the source. How the source made its calls: active means hit-call score of the fitted dose curve at least 0.9, where 1 is the maximum; inactive means score below 0.9.

Experiment: ATG_M_61_CIS: Attagene CIS-FACTORIAL HepG2 Assay for M61 Transcription Factor (Internal Marker) (AID 2282937)
Conditions: HepG2 Attagene CIS-FACTORIAL M61 internal marker reporter; actives raise or lower the signal
How it was run: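 Human liver HepG2, transient MRTU transfection (cis promoter elements), 24 h compound. Total RNA → oligo(dT) RT → PCR → FAM label → HpaI → CE. Internal background marker; bidirectional fitting, DMSO = baseline.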

outcome, inactive:
CO[Si](C)(OC)c1ccccc1
COc1ccc(OC)c(OC)c1
CN(C)CCOCCN(C)C
CCC/C=C/C=O
CC(=O)O[C@]1(C(C)=O)CC[C@H]2[C@@H]3C[C@H](C)C4=CC(=O)CC[C@]4(C)[C@H]3CC[C@@]21C
CCc1ccc(C=O)cc1
O=C(O)c1cn(-c2ccc(F)cc2)c2cc(N3CCNCC3)c(F)cc2c1=O
c1ccc2c(c1)c1cccc3ccc4cccc2c4c31
Cc1ccc(C=O)cc1
Cc1cccc(C)c1[N+](=O)[O-]
COc1nc(C)nc(N)n1
CCCCCCCCCCCCOCCO
Clc1sc(Cl)c(Cl)c1Cl
NC(N)=NC(=O)c1nc(Cl)c(N)nc1N
O=c1[nH]c(=O)n([C@H]2CCCO2)cc1F
CCC(O)CO (centres undefined)
CO[Si](CCCn1c(=O)n(CCC[Si](OC)(OC)OC)c(=O)n(CCC[Si](OC)(OC)OC)c1=O)(OC)OC
Nc1cc(N)cc(C(=O)O)c1
CCCC(=O)OCCC(C)CCC=C(C)C (centres undefined)
O=C(O)c1cccc(C(F)(F)F)c1
CC[Si](OC(C)=O)(OC(C)=O)OC(C)=O
O=S(=O)(O)NC1CCCCC1
CCCCCCCCC=O
CCCCOCCOCCSC#N
CCCCCCCCCCCCSC
CN1[C@@H]2CC(OC(=O)[C@H](CO)c3ccccc3)C[C@H]1[C@@H]1O[C@@H]12 (some centres undefined)
O=C(O)C[C@H](O)C[C@H](O)/C=C/c1c(C2CC2)nc2ccccc2c1-c1ccc(F)cc1
CCn1c2ccccc2c2cc(N)ccc21
COc1cccc(OC)c1
CCC(=O)OCc1ccccc1
O=[N+]([O-])c1ccc(C=Cc2ccc([N+](=O)[O-])cc2S(=O)(=O)O)c(S(=O)(=O)O)c1
CC(C)C1CCC(O)CC1 (centres undefined)
CC(=O)O[C@H](CC(=O)[O-])C[N+](C)(C)C
C=C(C)C(=O)OCCOC(=O)CC(C)=O
O=C=NC1CCC(CC2CCC(N=C=O)CC2)CC1 (centres undefined)
O=c1cc(-c2ccccc2)oc2cc(O)cc(O)c12
O=c1[nH]nnc2ccccc12
OCCOc1cccc(OCCO)c1

Experiment: ATG_EGR_CIS: Attagene CIS-FACTORIAL HepG2 Assay for human Early Growth Response 1 (EGR1) (AID 2282938)
Conditions: HepG2 Attagene CIS-FACTORIAL EGR reporter mRNA; actives raise or lower the signal
How it was run: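 Transient transfection of human HepG2 with multiple cis-regulated reporter units, chemical exposure 24 h, total RNA isolated. Reverse transcription, PCR, fluorescent labelling and capillary electrophoresis quantify reporter transcripts; activity fitted bidirectionally against DMSO.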

outcome, inactive:
CO[Si](C)(OC)c1ccccc1
COc1ccc(OC)c(OC)c1
CN(C)CCOCCN(C)C
CCC/C=C/C=O
CC(=O)O[C@]1(C(C)=O)CC[C@H]2[C@@H]3C[C@H](C)C4=CC(=O)CC[C@]4(C)[C@H]3CC[C@@]21C
CCc1ccc(C=O)cc1
O=C(O)c1cn(-c2ccc(F)cc2)c2cc(N3CCNCC3)c(F)cc2c1=O
c1ccc2c(c1)c1cccc3ccc4cccc2c4c31
Cc1ccc(C=O)cc1
Cc1cccc(C)c1[N+](=O)[O-]
COc1nc(C)nc(N)n1
CCCCCCCCCCCCOCCO
Clc1sc(Cl)c(Cl)c1Cl
NC(N)=NC(=O)c1nc(Cl)c(N)nc1N
O=c1[nH]c(=O)n([C@H]2CCCO2)cc1F
CCC(O)CO (centres undefined)
